PubChem BioAssay AID652017 (The Scripps Research Institute Molecular Screening Center, 2013)
Among all 370,000 compounds or so, about 3,800 (1%) were called active. Rule as the data show it: active = activation above about 7.8%; inactive = the rest. The list comes from a sample in which actives are over-represented; it also holds similar structures and randomly drawn compounds.

test: SMARCA2 (BRM) function activators, primary screen, cell-based, luminescence, high throughput (AID 652017); conditions: MG213 cells, MMTV-luciferase reporter, dexamethasone, overnight; at 9.1 µM; active compounds read high;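 also: 0% = vehicle wells and 100% = reference activator wells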

activation, active:
CC(C)(C)NC(=O)C(CCc1ccccc1)n1c(=O)c(-c2ccccc2)nc2ccccc21 (stereo not given) 17.1%
Cc1ccc(NC(=O)C(=O)NCc2ccco2)c(C)c1 9.32%
Cc1c(NC(=O)CSc2cccc3cccnc23)c(=O)n(-c2ccccc2)n1C 8.2%
CC(C)CCNC(=O)c1ccc2c(Cl)c3c(nc2c1)CCC3 10.7%
COc1cccc(-c2nc3cc(C)ccc3o2)c1 7.97%
O=C(Nc1cccc([N+](=O)[O-])c1)c1ccc2c(c1)OCO2 8.1%
Cc1ccc(N/C=C/C(=O)c2ccccc2)cc1C 14.5%
COc1ccc(C(=O)NC2=NCCS2)c(OC)c1 8.02%
CCC(=O)NC(=Nc1nc2ccccc2s1)NC(=O)CC 7.9%
COc1ccc(C)cc1S(=O)(=O)N(CC(=O)Nc1cccc([N+](=O)[O-])c1)c1ccc(C)cc1 9.29%
COc1ccc(-c2cc(-c3ccc(N)cc3)nc(N)c2C#N)cc1OC 8.11%
COc1ccc(OCCCC(=O)NCCc2ccccc2)cc1 17.9%
O=C(O)c1cccc(N=NN2CCCCCC2)c1 17.7%
Cn1cc(/C=C/C(=O)N2CCCC(C(=O)c3ccc(C(F)(F)F)cc3)C2)cn1 (stereo not given) 9.62%
Cc1nc(-c2nnc(SCC(=O)Nc3cc(C(F)(F)F)cc(C(F)(F)F)c3)n2C)cs1 8.28%
Cc1cc(OC(=O)c2ccccc2)c([N+](=O)[O-])c(=O)[nH]1 7.86%
O=C(c1cc(-c2ccccc2O)on1)N1CCCC1 8.63%

activation, inactive:
COC(=O)[C@]12C[C@H](CC(=O)NCc3ccccc3)C(=O)N(CCC3=CCCCC3)C1=C[C@H](C(C)C)O[C@@H]2C1CC1 0.2%
COc1ccc(CN(C)Cc2nc3cc(OC)c(OC)cc3c(=O)[nH]2)c(OC)c1 -2.98%
Cn1c(=O)c(C(=O)Nc2ncccn2)c(O)c2ccccc21 2.91%
Cc1ccc(S(=O)(=O)NC2CCCCCC2)cc1C(N)=O -2.18%
CCOC(=O)C1=C(c2ccccc2)NC(=O)NC1c1cc(OC)c(OC)cc1OC (stereo not given) -1.63%
C[C@H](CO)N1C[C@H](C)[C@@H](CN(C)S(=O)(=O)c2ccc(F)cc2)Oc2ccc(NC(=O)CCC(F)(F)F)cc2C1=O 1.28%
O=C(Nc1ccccc1C(F)(F)F)c1cc(-c2ccc(O)cc2)on1 1.17%
COC(=O)c1cccc(Cn2ccc3ccc(-c4ccc5ccn(C(=O)c6ccccc6C)c5c4)cc32)c1 -2.21%
CCCCOCCCNC(=O)C[C@H]1C[C@@]2(C(=O)OC)C(=C[C@H](C(C)(C)C)O[C@@H]2C)N(CCc2ccc(OC)c(OC)c2)C1=O -1.39%
CCCCCCCCNS(=O)(=O)/C=C/c1cc(C)ccc1CNC(=O)OC(C)(C)C -5.6%
COC(=O)C1=C(C)N(Cc2ccccc2C(F)(F)F)C(=NCC2CC2)NC1c1cccc(Cl)c1 (stereo not given) -1.87%
O=C(NCCCc1ccccc1)C(=O)c1c[nH]c2ccccc12 7.21%
Cc1cccc(C)c1NC(=S)N(Cc1cccnc1)Cc1ccccc1Cl -5.44%
CC(=O)N1CCCN(C2=Nc3ccccc3Sc3ccccc32)CC1 -0.9%
FC(F)(F)c1cccc(-c2cc3ccccc3nc2N2CCCC2)c1 0.37%
O=C(c1ccncc1)N1CC[C@H]2[C@H](CCCN2Cc2ccc(F)cc2)C1 0.1%
CCc1nn(-c2cc(Oc3cccc4ccccc34)nc(-c3ccccc3)n2)c(N)c1C#N 0.3%
CCn1c2ccccc2c2cc(NC(=O)CSc3nnc(-c4ccccc4)n3-c3ccc(C)cc3)ccc21 -2.83%
Cc1ccc(-n2c(COc3ccccc3)nnc2SCC(=O)Nc2ccc3c(c2)OCCO3)cc1 -5.34%
CC(C)CC(=O)N/C(N)=N/c1nc2ccccc2s1 5.04%
Cc1ccc(CNC(=O)COc2ccc(S(=O)(=O)NC(C)C)cc2)cc1 -3.1%
Cc1ccc(NC(=O)C(=O)NCc2ccc(/C=N/NC(=O)c3c(C)nc4cc(C)ccn34)o2)cc1 -0.59%
O=C(CSc1nc2c(c(=O)[nH]1)CCCC2)N1CCCCC1 -4.24%
CCOc1ccccc1NC(=O)C12CC3CC(C1)CC(c1ccc(C)cc1)(C3)C2 -1.92%
O=C(O)CSCc1ccc(C(=O)O)o1 0.73%
O=S1(=O)c2c(cccc2N2CCCCC2)O[C@H](COCc2ccccc2)CN1C1CC1 -5.02%
Cc1[nH]n(C)c(=O)c1C(=O)c1c(-c2c(Cl)cccc2Cl)noc1C -2.74%
O=CNc1cc(-c2ccc(C(=O)N3CCOCC3)cc2)cn2c(-c3ccc(F)cc3)cnc12 -2.13%
Cc1ncn2cc(-c3ccc(Cl)cc3Cl)[nH]c(=O)c12 5.25%
Cc1cc(C)n2nc(C(=O)NC(C)(C)C)nc2n1 1.51%
CC1CCCCN1C(=O)CCS(=O)(=O)Cc1ccccc1 (stereo not given) -2.25%
COc1cc(NC(=O)C2=C(C)OCCS2)c(Cl)cc1C(=O)NCCCN1CCCC(C)C1 (stereo not given) -0.17%
O=C(CC1CCCCC1)NCc1ccccc1 2.93%
Cc1ccc(C2=CCN(C)C(=O)N2c2ccc(Cl)cc2)cc1 1.89%
Clc1ccc(C(Cn2ccnc2)OCc2ccsc2Cl)c(Cl)c1 (stereo not given) -7.85%
COc1ncnc2c1ncn2CCCNCCN1CCOCC1 -1.94%
C[C@@H]1CN([C@H](C)CO)C(=O)CCCn2cc(nn2)CO[C@H]1CN(C)S(=O)(=O)c1ccc(Oc2ccccc2)nc1 -2.13%
O=S1(=O)CCC(NC(=S)SCc2ccccc2Br)C1 (stereo not given) -1.67%
CCN(CC)C(=O)CSc1nnc(-c2ccc(S(=O)(=O)NCc3ccccc3Cl)cc2)o1 -2.52%
Cc1ccc(NC(=O)CN2CCC3(O)CCCCC3C2c2ccc3c(c2)OCO3)c(C)c1 (stereo not given) 0.08%
Cc1c(C=O)n(C)n(-c2ccccc2)c1=O 1.03%
C=CCN1C(=O)[C@@H](CC(=O)N2CCN(C(=O)OCC)CC2)[C@]2(C(=O)OCC)CCCCC/C=C/12 0.06%
O=C(CSc1nc2ccccc2s1)N=Nc1c(O)[nH]c2ccccc12 -2.44%
CCc1ccccc1N1CN(Cc2ccco2)CNC1=S -4.87%
COc1ccc(CSc2nnc(-c3cccc(C)c3)n2C)cc1 -2.04%
COC(=O)c1ccc(/C=N/N2C(C)CCCC2C)cc1 (stereo not given) -1.42%
Cn1c(=O)n(C)c2cc(S(=O)(=O)Nc3ccc(F)cc3)ccc21 -2.88%
Cc1cccc(C(=O)Nc2c(-c3ccc(F)cc3)nc3ncccn23)c1 -2.99%
CCc1ccccc1NC(=O)CSc1nnc(-c2cccs2)o1 5.4%
C[C@H]1CN([C@@H](C)CO)C(=O)Cc2cc(NS(C)(=O)=O)ccc2O[C@@H]1CN(C)CC1CC1 0.45%
CNC(=O)CN1C(=O)NC(c2ccccc2)(c2ccccc2)C1=O -2.01%
CC1=CC(=O)C=CC1(C)C(Cl)(Cl)Cl (stereo not given) -0.07%
CC[C@H](NC(=O)[C@H](Cc1ccccc1)NC(=O)[C@H]1O[C@@H](n2cnc3c(=O)[nH]c(N)nc32)[C@H](O)[C@@H]1O)c1ccccc1 -4.41%
O=C(NC1CCCCN(Cc2cccc(C(F)(F)F)c2)C1=O)c1ccccc1I (stereo not given) -2.23%
COCCCNC(=O)C[C@H]1C[C@@]2(C(=O)OC)C(=C[C@H](C(C)(C)C)O[C@@H]2C)N(Cc2ccc(Cl)cc2Cl)C1=O -4%
CN1C[C@]2(C=C3CCCCC3n3c(=O)n(-c4ccccc4)c(=O)n32)N=C1NC(=O)c1ccccc1 (stereo not given in full) -3.36%
CC(C)NC(=O)C(=O)NCCN1CCN(S(=O)(=O)c2ccc(Cl)cc2)CC1 -1.85%
O=C(CSc1nnc(-c2ccccn2)n1-c1ccccc1)Nc1ccc2cn[nH]c2c1 0.38%
Cc1nc2ccc(NC(=O)N3CCC(c4ccccc4)C3)cc2nc1C (stereo not given) -3.22%
CCc1c(C)nc2c(-c3ccccc3)c(C)nn2c1Nc1ccc(NC(C)=O)cc1 -0.14%
O=C(CSc1nc2ccccc2n1Cc1ccccc1)NNC(=S)Nc1ccccc1 4.3%
CCC(=O)c1c[nH]c(C(=O)NCC2CCCO2)c1 (stereo not given) 1.33%
O=S(=O)(c1ccccc1)N1CCC(c2nc3ccccc3o2)CC1 -4.23%
O=C(Nc1cccc2c1CCCC2)c1ccc(F)cc1 -0.7%
COc1cc(NC(=S)NCc2ccco2)c(OC)cc1Cl 0.64%
COc1ccc(CN(CCN2CCOCC2)C(=O)c2ccc(C)cc2)cc1OC -0.94%
N/C(=N\OC(=O)CCC1CCCCC1)c1ccccn1 3.7%
CCCCOc1ccc(Cl)cc1CSc1nncn1N 1.44%
